Measured values taken from PubChem BioAssay (NCI).
“And” between values parts separate entries of the source, which are not always exact repeats. Equal values may be shown once. About 83,000 compounds went through this panel and 20% of them were active in at least one assay; those are over-represented in the sample as a whole.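 48-hour exposure, single concentration, 96-well plates; percent growth endpoint where 0 means no net growth. Active: below 10.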 The source made the active and inactive calls.

How the values were obtained:
Assay in all cases: NCI-60 one-dose screen, 48 h (100 = growth as untreated, 0 = no growth, -100 = all killed)
Details in all cases: 10 µM unless noted
NCI-H23 lung = test system: NCI-H23 lung
NCI-H226 lung = test system: NCI-H226 lung
NCI-H322M lung = test system: NCI-H322M lung
HOP-62 NSCLC = test system: HOP-62 NSCLC
NCI-H460 lung = test system: NCI-H460 lung
A549/ATCC NSCLC = test system: A549/ATCC NSCLC
786-0 renal = test system: 786-0 renal
COLO 205 colon = test system: COLO 205 colon
DU-145 prostate = test system: DU-145 prostate
K-562 leukemia = test system: K-562 leukemia
MALME-3M melanoma = test system: MALME-3M melanoma
MDA-MB-231 breast = test system: MDA-MB-231 breast
RXF 393 renal = test system: RXF 393 renal
SF-268 CNS = test system: SF-268 CNS
SF-295 CNS = test system: SF-295 CNS
SF-539 CNS = test system: SF-539 CNS
UACC-257 melanoma = test system: UACC-257 melanoma
M14 melanoma = test system: M14 melanoma
NCI-H522 lung = test system: NCI-H522 lung
HOP-92 NSCLC = test system: HOP-92 NSCLC

Compound	growth (NCI-H23 lung)	growth (NCI-H226 lung)	growth (NCI-H322M lung)	growth (HOP-62 NSCLC)	growth (NCI-H460 lung)	growth (A549/ATCC NSCLC)	growth (786-0 renal)	growth (COLO 205 colon)	growth (DU-145 prostate)	growth (K-562 leukemia)	growth (MALME-3M melanoma)	growth (MDA-MB-231 breast)	growth (RXF 393 renal)	growth (SF-268 CNS)	growth (SF-295 CNS)	growth (SF-539 CNS)	growth (UACC-257 melanoma)	growth (M14 melanoma)	growth (NCI-H522 lung)	growth (HOP-92 NSCLC)
C[N+]12CCC34C5=CC(=O)C(=O)C=C5[N+]5(C)C(=O)CC6OCC=C(C1)C(CC32)C6C45 (configuration not stated)	117% (inactive)	98.6% (inactive)	98.5% (inactive)	102% (inactive)	105% (inactive)	106% (inactive)	112% (inactive)	101% (inactive)	102% (inactive)	97.6% (inactive)	99.4% (inactive)	97.6% (inactive)	93.1% (inactive)	111% (inactive)	93% (inactive)	97.5% (inactive)	113% (inactive)	118% (inactive)		
Cc1cc[n+](CCc2ccccc2)cc1	90.5% (inactive) and 111% (inactive)		96% (inactive) and 96.5% (inactive)	87.9% (inactive) and 114% (inactive)	110% (inactive) and 103% (inactive)		89.7% (inactive) and 100% (inactive)	127% (inactive) and 119% (inactive)	95.3% (inactive) and 115% (inactive)	85.7% (inactive) and 89.1% (inactive)	75.4% (inactive) and 88.6% (inactive)	115% (inactive) and 117% (inactive)		98.6% (inactive) and 108% (inactive)	111% (inactive) and 97.7% (inactive)	97.5% (inactive) and 107% (inactive)	103% (inactive) and 95% (inactive)	97.2% (inactive) and 105% (inactive)	94.8% (inactive) and 85.5% (inactive)	
O=[N+]([O-])c1ccc(CI)cc1	101% (inactive)	94.6% (inactive)	106% (inactive)		101% (inactive)	101% (inactive)	94% (inactive)	88.8% (inactive)	105% (inactive)	12.3% (inactive)	85.6% (inactive)	102% (inactive)		84% (inactive)	110% (inactive)	56.9% (inactive)	80.9% (inactive)			
CN1CCc2cc3c(cc2C1O)OCO3 (configuration not stated)	109% (inactive)	36% (inactive) and 105% (inactive)	127% (inactive) and 98.7% (inactive)	103% (inactive) and 99.1% (inactive)	-48.6% (active) and 107% (inactive)	96.2% (inactive) and 106% (inactive)	100% (inactive) and 91.9% (inactive)	92.9% (inactive) and 111% (inactive)	101% (inactive) and 103% (inactive)	96.7% (inactive)	31% (inactive) and 88.7% (inactive)	97.6% (inactive) and 111% (inactive)	87.8% (inactive) and 114% (inactive)	83.2% (inactive) and 101% (inactive)	86.7% (inactive) and 94.8% (inactive)	33.5% (inactive) and 93% (inactive)	99.2% (inactive) and 111% (inactive)	102% (inactive) and 99% (inactive)	-63.4% (active) and 109% (inactive)	
CCC(Br)(CC)C(=O)NC(N)=O	108% (inactive)	96.4% (inactive)	106% (inactive)		103% (inactive)	104% (inactive)	107% (inactive)	108% (inactive)	107% (inactive)	105% (inactive)	106% (inactive)	121% (inactive)	114% (inactive)	102% (inactive)	97.7% (inactive)	89.9% (inactive)	104% (inactive)	102% (inactive)	105% (inactive)	103% (inactive)
Nc1nc(=S)nc(N)[nH]1	89.5% (inactive)	96.9% (inactive)	102% (inactive)	89% (inactive)	111% (inactive)		88.6% (inactive)		113% (inactive)	103% (inactive)	102% (inactive)	92.1% (inactive)	101% (inactive)	93.3% (inactive)	95.9% (inactive)	97.1% (inactive)	87.2% (inactive)		75.5% (inactive)	
CC(=O)c1cccc(S(=O)(=O)F)c1	100% (inactive)	97.2% (inactive)	95.6% (inactive)	98.4% (inactive)	109% (inactive)	98.6% (inactive)	98.4% (inactive)	114% (inactive)	108% (inactive)	112% (inactive)	98.7% (inactive)	104% (inactive)	98.8% (inactive)	108% (inactive)	83.1% (inactive)	89.1% (inactive)	99.2% (inactive)	91.3% (inactive)	89.8% (inactive)	
